Measured values published in PubChem BioAssay (NCI).
About 83,000 compounds went through this panel and 20% of them were active in at least one assay; those are over-represented in the sample as a whole.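 Each cell line was grown in a 96-well plate and treated with one concentration of compound for 48 hours. Values below 10 were considered active.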 Values without a mark were called inactive. Active and inactive are the calls of the source.

How the values were obtained:
Experiment in all cases: NCI-60 one-dose screen, 48 h (100 = growth as untreated, 0 = no growth, -100 = all killed)
Settings in all cases: 10 µM unless noted
T-47D breast = system: T-47D breast
BT-549 breast = system: BT-549 breast
MDA-MB-435 melanoma = system: MDA-MB-435 melanoma
SW-620 colon = system: SW-620 colon
MCF7 breast = system: MCF7 breast
HCT-116 colon = system: HCT-116 colon
HCC-2998 colon = system: HCC-2998 colon
KM12 colon = system: KM12 colon

| SMILES | growth (T-47D breast) | growth (BT-549 breast) | growth (MDA-MB-435 melanoma) | growth (SW-620 colon) | growth (MCF7 breast) | growth (HCT-116 colon) | growth (HCC-2998 colon) | growth (KM12 colon) |
| --- | --- | --- | --- | --- | --- | --- | --- | --- |
| CCCC(=O)NC(c1cccnc1)c1ccc2c(C)ccnc2c1O (stereo not given) | 20.7% | 26.2% | 30.6% | 28.6% | -2.74% (active) | 16.7% | 24% | 20% |
| COc1ccc([C@@H]2[C@@H](O)C(=O)N2c2cc(OC)c(OC)c(OC)c2)cc1Cl | 103% | -9.18% (active) | -8.49% (active) | 17.9% | 11.5% | 2.44% (active) | 8.34% (active) | 13.2% |
| CNC(=O)c1cc(Oc2ccc3nc(NC(=O)c4cccc(C(F)(F)F)c4)sc3c2)ccn1 | 96.9% | 105% | 95.1% | 105% | 85.6% | 94.1% | 109% | 102% |
| CCN1C(=O)N(CC)C2SC(N/N=C/C=C/c3ccccc3OC)=NC21 (stereo not given) | 67.3% | 18.7% | -16.7% (active) | 20.4% | 12.9% | 6.23% (active) | 8.41% (active) | 11.6% |
| O=C1[C@@H]2Cc3c([nH]c4ccccc34)[C@H](c3c(Cl)cccc3Cl)N2C(=O)CN1C1CCN(Cc2ccccc2)CC1 | 76.8% | 29.4% | -61.8% (active) | 10.6% | 1.17% (active) | -32.8% (active) | 10.6% | 30.2% |
| COc1cc2cc(Oc3ccc(NC(=O)c4cccc(C(F)(F)F)c4)cc3)c(C)nc2cc1OCCN(C)C | 91.2% | 101% | 6.7% (active) | 79.5% | 22.7% | 61.2% | 80.3% | 76.9% |
| CC(C)(C)CC(C)(C)n1nnnc1C(Nc1ccccc1)c1cc2cccc3ccc4cccc1c4c32 (stereo not given) | 55.7% | 130% | 83.6% | 82.3% | 61.6% | 45.1% | 90.8% | 86.7% |
| COc1ccc2c(C3=C(c4cn(C)c5ccccc45)C(=O)NC3=O)coc2c1 | 44% | 82.6% | 6.58% (active) | 39% | 24.3% | 15.8% | 28.2% | 32.1% |
| CCOC(=O)c1c(NCC(=O)Nc2cccc([N+](=O)[O-])c2)sc2c1CCCC2 | -28.2% (active) | -57.3% (active) | -91.5% (active) | -2.82% (active) | -12.8% (active) | -21% (active) | -76.5% (active) | -20.4% (active) |
| Cc1ccc(S(=O)(=O)N/N=C/c2cn(-c3ccc(F)cc3)nc2-c2ccc(S(C)(=O)=O)cc2)cc1 | 98.5% | 105% | 100% | 103% | 95.7% | 107% | 108% | 102% |
| N/C(=N\c1nc2ccc([N+](=O)[O-])cc2s1)C(Cl)(Cl)Cl | 30.7% | 93.3% | 83.6% | 70.5% | 40% | 53.9% | 74% | 37.6% |
| O=C1NC(=O)/C(=C/c2ccc(OCc3cc4ccccc4nc3Cl)cc2)S1 | 87.8% | 123% | 98.3% | 104% | 91.6% | 98.1% | 105% | 100% |
| CCc1ccc(NC(=O)N[C@@H](Cc2cc(F)cc(F)c2)C(=O)N[C@@H]2C(=O)N3CCC[C@H]3C(=O)N3CCO[C@H](C)[C@H]3C(=O)N[C@@H](CO)C(=O)N3C[C@H](C)C[C@H]3C(=O)O[C@H]2C)c(F)c1 | 35.7% | 33.3% | 20.3% | 35.7% | 15.7% | 11.6% | 26% | 39.6% |
| N/C(=N\OC(=O)CSc1nc2ccccc2s1)c1ccc2ccccc2c1 | 97.7% | 100% | 104% | 100% | 94.2% | 103% | 107% | 103% |
| CC(c1ccccc1)N1C(=O)/C(=C/c2csc(C#N)n2)SC1=S (stereo not given) | 69.2% | 90.5% | 94.4% | 74.1% | 36.6% | 67.6% | 107% | 103% |
